# According to the supplement of paper PMC6089552:
# Out of some 3,200 compounds screened, about 300 (9.4%) showed activity. The list comes from a sample in which actives are over-represented; it also holds similar structures and randomly drawn compounds.
# Tested on: A673/TR/shEF
# Experiment: cell viability (LOESS-normalised, relative to median of negative controls) (log2 ratio); higher = more viable cells (less compound effect), active = hit call of the paper (over 3 MAD below the median)
# Conditions: treatment time: 72 h
# Procedure, shortened: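 For three days, A673/TR/shEF Ewing sarcoma cells in 384-well plates (1,500 per well) were treated with library compounds at two or more concentrations or with DMSO controls, after doxycycline had been added or withheld 24 h beforehand to induce EWS-FLI1 shRNA knockdown. Viability was read by CellTiter-Glo luminescence on an Envision reader. The data were LOESS-corrected per plate, divided by the median of negative controls and log2-transformed.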
# [1] = 0.25 µM, library screen: screen1, EWS-FLI1 expression: high (no doxycycline)
# [2] = 0.25 µM, library screen: screen1, EWS-FLI1 expression: low (doxycycline-induced shRNA knockdown)
# [3] = 2.5 µM, library screen: screen1, EWS-FLI1 expression: high (no doxycycline)
# [4] = 2.5 µM, library screen: screen1, EWS-FLI1 expression: low (doxycycline-induced shRNA knockdown)
# [5] = 0.25 µM, library screen: screen2, EWS-FLI1 expression: high (no doxycycline)
# [6] = 0.25 µM, library screen: screen2, EWS-FLI1 expression: low (doxycycline-induced shRNA knockdown)
# [7] = 2.5 µM, library screen: screen2, EWS-FLI1 expression: high (no doxycycline)
# [8] = 2.5 µM, library screen: screen2, EWS-FLI1 expression: low (doxycycline-induced shRNA knockdown)
structure (smiles),measurement,setting,value
N#Cc1c2c(c(NCCCO)n3c1nc1ccccc13)CCC2,cell viability (log2),[1],0.146 (inactive)
same,cell viability (log2),[2],0.012 (inactive)
same,cell viability (log2),[3],0.0888 (inactive)
same,cell viability (log2),[4],-0.0597 (inactive)
COc1cc(O)c2c(=O)cc(C)oc2c1CC=C(C)C,cell viability (log2),[1],0.113 (inactive)
same,cell viability (log2),[2],0.0803 (inactive)
same,cell viability (log2),[3],0.117 (inactive)
same,cell viability (log2),[4],0.16 (inactive)
COc1ccc(C(=O)c2ccc(O)cc2O)c(O)c1,cell viability (log2),[1],0.0224 (inactive)
same,cell viability (log2),[2],0.0701 (inactive)
same,cell viability (log2),[3],0.116 (inactive)
same,cell viability (log2),[4],0.108 (inactive)
COc1ccc(CN2CCN(Cc3cccc([N+](=O)[O-])c3)CC2)cc1OC,cell viability (log2),[1],0.0511 (inactive)
same,cell viability (log2),[2],0.032 (inactive)
same,cell viability (log2),[3],0.111 (inactive)
same,cell viability (log2),[4],0.138 (inactive)
COc1ccc2c(=O)c(-c3cc4c(cc3OC)OCO4)coc2c1,cell viability (log2),[1],0.0588 (inactive)
same,cell viability (log2),[2],-0.078 (inactive)
same,cell viability (log2),[3],0.0766 (inactive)
same,cell viability (log2),[4],0.0171 (inactive)
COc1ccc2cc3[n+](cc2c1OC)CCc1cc2c(cc1-3)OCO2,cell viability (log2),"0.025 µM, library screen: screen2, EWS-FLI1 expression: high (no doxycycline)",0.0792 (inactive)
same,cell viability (log2),"0.025 µM, library screen: screen2, EWS-FLI1 expression: low (doxycycline-induced shRNA knockdown)",0.0888 (inactive)
same,cell viability (log2),[1],0.0876 (inactive)
same,cell viability (log2),[2],0.0916 (inactive)
same,cell viability (log2),[5],0.139 (inactive)
same,cell viability (log2),[6],0.0365 (inactive)
same,cell viability (log2),[3],-0.0264 (inactive)
same,cell viability (log2),[4],0.141 (inactive)
same,cell viability (log2),[7],-0.318 (active)
same,cell viability (log2),[8],-0.00212 (inactive)
same,cell viability (log2),"25 µM, library screen: screen2, EWS-FLI1 expression: high (no doxycycline)",-1.53 (active)
same,cell viability (log2),"25 µM, library screen: screen2, EWS-FLI1 expression: low (doxycycline-induced shRNA knockdown)",-0.365 (active)
COc1cc2c(cc1OC)-c1cc3ccc(OC)c(OC)c3c[n+]1CC2,cell viability (log2),[1],0.021 (inactive)
same,cell viability (log2),[2],0.0361 (inactive)
same,cell viability (log2),[3],-0.0191 (inactive)
same,cell viability (log2),[4],0.0646 (inactive)
COC1=CC(=O)C(O)=C/C1=C/C=C/c1ccccc1,cell viability (log2),[1],0.0854 (inactive)
same,cell viability (log2),[2],0.141 (inactive)
same,cell viability (log2),[3],0.097 (inactive)
same,cell viability (log2),[4],0.125 (inactive)
N#CC(=C(N)Sc1ccccc1N)C(C#N)=C(N)Sc1ccccc1N,cell viability (log2),"0.025 µM, library screen: screen1, EWS-FLI1 expression: high (no doxycycline)",0.299
same,cell viability (log2),"0.025 µM, library screen: screen1, EWS-FLI1 expression: low (doxycycline-induced shRNA knockdown)",-0.0593 (inactive)
same,cell viability (log2),[1],0.259 (inactive)
same,cell viability (log2),[2],0.136 (inactive)
same,cell viability (log2),[3],-0.31 (active)
same,cell viability (log2),[4],0.171 (inactive)
same,cell viability (log2),"25 µM, library screen: screen1, EWS-FLI1 expression: high (no doxycycline)",-0.459 (active)
same,cell viability (log2),"25 µM, library screen: screen1, EWS-FLI1 expression: low (doxycycline-induced shRNA knockdown)",0.0799 (inactive)
N#CC(=C(/N)Sc1ccccc1N)/C(C#N)=C(\N)Sc1ccccc1N,cell viability (log2),[5],0.102 (inactive)
same,cell viability (log2),[6],0.0572 (inactive)
same,cell viability (log2),[7],-0.0299 (inactive)
same,cell viability (log2),[8],-0.0332 (inactive)
FC(F)(F)c1cc(CO[C@H]2CCCN[C@H]2c2ccccc2)cc(C(F)(F)F)c1,cell viability (log2),[5],0.151 (inactive)
same,cell viability (log2),[6],0.112 (inactive)
same,cell viability (log2),[7],0.041 (inactive)
same,cell viability (log2),[8],0.077 (inactive)
CC(=O)O.CC(=O)O.[Cd],cell viability (log2),[1],0.129 (inactive)
same,cell viability (log2),[2],-0.0033 (inactive)
same,cell viability (log2),[3],0.0042 (inactive)
same,cell viability (log2),[4],-0.0745 (inactive)
CC(=O)O[C@@H]1c2c(ccc3ccc(=O)oc23)OC(C)(C)[C@@H]1OC(=O)CC(C)C,cell viability (log2),[1],0.0407 (inactive)
same,cell viability (log2),[2],-0.0116 (inactive)
same,cell viability (log2),[3],0.121 (inactive)
same,cell viability (log2),[4],0.0173 (inactive)
CC(=O)OC(CC(=O)[O-])C[N+](C)(C)C (stereo not drawn),cell viability (log2),[1],0.00442 (inactive)
same,cell viability (log2),[2],0.0665 (inactive)
same,cell viability (log2),[3],0.0316 (inactive)
same,cell viability (log2),[4],-0.00031 (inactive)
